# Sampled rows, rich in hits. Any-hit rate of the full collection: about 12%.
# G9a block = blocks human histone lysine methyltransferase G9a. Q96KQ7. G9a H3K9 monomethylation, AlphaScreen, 2 h. Potency, µM (series often up to 102 µM), for inactives: at the highest dose activity, negative = inhibition, actives largely listed as inhibitors. actives 8.8% (n = 350,000); also: % is scaled to controls: 0 for no effect and ±100 for the full control effect; nearly all actives have a fitted effect of over 75% in size
#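 Quantitative HTS format: methyltransferase activity on a biotin-tagged H3K9 peptide is measured by AlphaScreen, using a rabbit anti-monomethyl-H3K9 antibody with streptavidin donor and anti-IgG acceptor beads. Final levels are 20 nM enzyme, 500 nM peptide, 20 uM SAM; 2 h RT.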
# Sfp inh = inhibitors of Bacillus subtilis Sfp phosphopantetheinyl transferase; Potency, µM, for inactives: largest response in the series, negative = inhibition, usual class: inhibitors; actives 3.5% (n = 310,000); Biochemical Sfp PPTase activity, qHTS; Q9F4F7; AID 1490;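 also: the enzyme is Sfp with the accession as filed and its product quenches rhodamine fluorescence; 0% = enzyme reaction without inhibitor and -100% = no enzyme wells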
#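 Step 1, compound plus 15 nM Sfp-PPTase, 15 min, room temperature. Step 2, add rhodamine-CoA (5 uM) and BHQ-2-YbbR (12.5 uM). Step 3, read 525/598 nm fluorescence at 0 and 30 min.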
# HP1b chromo inh = inhibitors of HP1-beta chromodomain binding to methylated histone tails | P83916 | AlphaScreen HP1-beta / biotin-H3K9me3 peptide binding | Potency, µM (highest dose often 114 µM), for the others: at the highest dose activity change, negative = inhibition, most hits filed as inhibitors | actives 0.56% (n = 390,000) | AID 540317; also: nearly all actives have a fitted effect of over 70% in size
#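 HP1-beta protein (50 nM final) preincubated 30 min at room temperature with biotinylated H3(1-18)K9me3 peptide (50 nM) in PBS pH 7.4, 0.01% Tween-20, then compound added for 30 min. AlphaScreen streptavidin donor/nickel chelate acceptor beads (10 ug/mL final), 30 min dark, luminescence read.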
# JMJD2A Tudor = JMJD2A Tudor domain (human) inhibition. O75164. AlphaScreen JMJD2A-Tudor / H3K4me3 peptide binding. Potency, µM (doses to about 114 µM), inactives show at the top dose activity change, negative = inhibition, hits mostly inhibitors. actives 4.4% (n = 390,000); also: % is scaled to controls: 0 for no effect and ±100 for the full control effect; nearly all actives have a fitted effect of over 50% in size
# BAZ2B block = BAZ2B (human) inhibition; AlphaScreen BAZ2B-H3K14Ac peptide displacement; Potency, µM (doses to about 114 µM), without a hit: at the highest dose activity change, negative = inhibition, most hits filed as inhibitors; Q9UIF8; actives 4.4% (n = 360,000); also: % is scaled to controls: 0 for no effect and ±100 for the full control effect; nearly all actives have a fitted effect of over 60% in size
#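 Compounds, titrated to a top concentration of 110 uM, were incubated 30 min at room temperature with preformed BAZ2B/acetyl-K14 H3 peptide complex (50 nM each). Proximity signal was measured by AlphaScreen after 20 min with beads.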
# An asterisk follows results filed as active; u = inconclusive; x = not tested or not shown; [ ] = dose if it differs, or a comment. Calls follow the shape of the dose curve; as a rule, active = well fitted curve in the direction sought with a large enough effect; inconclusive = small, poorly fitted or top-dose-only effect, or another doubt; inactive = no such curve, though single readings can be large; an effect the other way counts as inactive or inconclusive. Potency is read from the fitted curve at half-maximal effect.
SMILES,G9a block,Sfp inh,HP1b chromo inh,JMJD2A Tudor,BAZ2B block
CC(C)(C)c1ccc(/C=N/N2CCN(c3ccccn3)CC2)cc1,x,-1%,-5%,-25%,-14%
Cc1ccc(/C=C/C(=O)Nc2cccc3ncccc23)o1,u,20µM*,-14%,u,-4%
CSc1ccc(/C=N/NC(=O)c2ccc(-n3cnnn3)cc2)cc1,u,x,25%,-41%,u
Cc1ccccc1C(=O)NCCCn1ccnc1,17%,13%,27%,-11%,-8%
CCN(CC)CCCNC(=O)c1ccc(N2CCCCC2)c(NS(=O)(=O)c2ccc(C)cc2)c1,79µM*,u,40%,-19%,u
COc1ccc(-c2noc(CSc3nnc(-c4ccncc4)n3-c3ccc(C)cc3)n2)cc1,-36%[59 µM],x,-15%,u,-34%
CCOC(=O)C1=C(C)N=C2SC(C(=O)OC)=CC(=O)N2C1c1ccc(F)cc1 (centres undefined),u,u,u,25µM*,u
CC(=O)c1cccc(-n2c(=O)c3c4c(sc3n(CC(=O)c3ccccc3)c2=O)CN(C(C)=O)CC4)c1,1%[59 µM],x,7%,-21%,3%
CCN1C[C@@H]2[C@@H]3C(=O)N(C)C(=O)[C@@H]3[C@](CC)(C1=O)N2C(=O)c1ccc(C(F)(F)F)cc1,x,x,31%,-16%,x
COc1cccc(/C=N/n2c(COc3ccccc3)n[nH]c2=S)c1,1.8µM*,u,u,79µM*,u
CCN(CC)C(=O)c1sc(NC(=O)c2cccc([N+](=O)[O-])c2)c(C#N)c1C,u,11%,35%,18%,-23%
CN(C)CCCN(C(=O)c1cccs1)c1nc2cc3c(cc2s1)OCO3,u,-2%,30%,-19%,-38%
COc1cc(OC)c(NC(=O)N2CC=C(c3c[nH]c4ccccc34)CC2)cc1Cl,u,x,4%,u,u
Cc1ncc(CO)c2cc(-c3nnc(Nc4ccc5c(c4)OCO5)s3)c(=O)oc12,u,15%,3%,-29%,u
S=c1[nH]nc(-c2cccnc2)n1/N=C/c1ccco1,x,40µM*,35%,25µM*,u
CC(NO)/C(=N\O)c1cccs1 (centres undefined),4µM*,u,u,79µM*,u
CCOc1ccc(-c2nnc3ccc(SCC(=O)Nc4nc5ccc(C)cc5s4)nn23)cc1,45µM*,u,52%,-7%[57.1 µM],2%
CCCCCCCCCCC1=C(C)C(=O)C(OC)=C(OC)C1=O,5µM*,-16%,x,x,x
C[C@@H]1O[C@@H](O[C@H]2[C@H](O)[C@@H](O)[C@H](Oc3c(-c4ccc(O)cc4)oc4cc(O)cc(O)c4c3=O)O[C@@H]2CO)[C@H](O)[C@H](O)[C@H]1O,x,x,14%,-21%,x
O=C(N/C(=C/C=C/c1ccccc1)C(=O)N1CCCCC1)c1ccc([N+](=O)[O-])cc1,50µM*,-14%,1%,u,-35%
COc1ccc(Cl)cc1NC(=O)CN1CCN(S(=O)(=O)N2CCC(C)CC2)CC1,33%[59 µM],5%,8%,-1%,7%
COc1ccc(N2CCN(C(=O)CS(=O)Cc3nc(-c4ccc(OC)c(OC)c4)oc3C)CC2)cc1 (centres undefined),-25%,1%,16%,-23%,u
OCCOCCOc1cccc2[nH]ccc12,-7%,22%,13%,-10%,-19%
O=C(NNC(=O)C1CC2CCC1C2)c1ccccc1 (centres undefined),-3%[59 µM],-12%,28%,3%,9%
O=C1Nc2c(ccc(Cl)c2Cl)C(=O)C1(F)c1ccccc1 (centres undefined),45µM*,-10%,0%,-22%,-26%
SMILES,G9a block,Sfp inh,HP1b chromo inh,JMJD2A Tudor,BAZ2B block
COC(=O)c1cc2oc3ccccc3c2n1Cc1nc(-c2ccc(OC)cc2)oc1C,-10%[59 µM],x,25%,-16%,-1%
CCOC(=O)N1CCN(C(=O)c2c(-c3c(Cl)cccc3Cl)noc2C)CC1,-1%[59 µM],13%,-8%,3%,-3%
C=Cc1ccc(N=Cc2c(O)ccc3ccccc23)cc1,1.6µM*,-15%,59%,u,6%
COc1cc(NC(=O)NC(C)(C(F)(F)F)C(F)(F)F)cc(OC)c1OC,50µM*,7%,18%,-5%[57.1 µM],0%
CCOC(=O)N1CCN(C(=O)c2ccc(N3C(=O)CCC3=O)cc2)CC1,4%[12.7 µM],29%,15%,-11%,0%
Cc1ccc(-c2nn(-c3ccccc3)cc2CNCc2ccccc2)cc1,x,18µM*,131%,44%,-1%

# From PubChem
